This note sets out measurements from PubChem BioAssay (NCATS).

Where “and” joins values, the source holds several entries; their conditions need not be identical. Equal values may be shown once. Results filed as inconclusive are left out. Calls of active or inactive are those of the source. Unless noted, calls follow the shape of the dose curve; as a rule, active = well fitted curve in the direction sought with a large enough effect; inconclusive = small, poorly fitted or top-dose-only effect, or another doubt; inactive = no such curve, though single readings can be large; an effect the other way counts as inactive or inconclusive.

Assay [1] can be described thus: Cell Viability - HepG2 (AID 433; calls by dose curve;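 also: potency is read from the fitted curve at half-maximal effect; cells exposed to compound for 40 hours; potency for ATP loss meaning cytotoxicity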). The conditions noted are these: qHTS. Summed up: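 Read-out is luciferase-based quantitation of cellular ATP as a measure of viable HepG2 cells after 40 h treatment at 37 °C. Signal decrease is scaled between DMSO-only and 100 uM tamoxifen controls, with AC50 fitted by the Hill equation.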
Background: Quantitative high-throughput screening tests each substance at several concentrations.

The nature of assay [2]: Cell Viability - Mesenchymal (AID 546).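 Also: cells exposed to compound for 40 hours before reading.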 The conditions noted are these: mesenchymal cells viability, qHTS; activity change, negative = cytotoxicity: at 91.7 µM (top of the series). The gist of the method: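 In this qHTS cytotoxicity format, glomerulus-derived human mesenchymal kidney cells received compound for 40 hr, then luciferase-based ATP quantitation. Concentration-response data were fitted with the Hill equation.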

Assay [3] can be described thus: Cellular Toxicity (caspase-3) Jurkat (AID 655).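 Also: cells exposed to compound for 16 h at 37 °C before reading.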 Conditions: Jurkat caspase-3 activation, luminescence; caspase-3 activation: at 92.2 µM (top of the series), DMSO = 0%, tamoxifen = 100%. Summed up:
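5000 Jurkat cells/well; compound 16 hr, 37 °C; Caspase-Glo 3/7 added, 20 min RT; luminescence read. Norm: DMSO = 0%, tamoxifen 100 uM = 100%. AC50, Hill model.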

Assay [4] is described as follows: Cell Viability - LYMP1-002 - Assay at 16 hr (AID 948).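 Also: 0% = DMSO alone and full effect = 92 µM tetraoctylammonium bromide.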 Conditions: LYMP1-002 lymphoblastoid cell viability; series mostly up to 92.2 µM. Summed up: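 Seed 2500 LYMP1-002 cells per well in complete medium and hold 5 hr at 37 C. Add compound across a concentration series and incubate 16 hr at 37 C. Add CellTiter-Glo, wait 30 min at room temperature, read luminescence.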

A short description of assay [5]: Cell Viability - LYMP2-003 (AID 965).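 Also: cells exposed to compounds for 24 h before reading; nearly all actives have a fitted effect of over 50% in size.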 Also: potency is read from the fitted curve at half-maximal effect.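 As to activity change, negative = cytotoxicity: 0% = DMSO only and full effect = 92 µM tetraoctylammonium bromide.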 The conditions noted are these: LYMP2-003 lymphoblastoid cell viability; series mostly up to 92.2 µM. Summed up: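 Seed 2500 lymphoblastoid cells/well; incubate 5 hr, 37 C; add compounds; incubate 24 hr, 37 C; add CellTiter-Glo, 30 min RT; read luminescence. AC50 from Hill fit.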
Assay [6] is described as follows: Cell Viability - LYMP2-011 (AID 969).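 Also: 0% = DMSO only and full inhibition = 92 µM tetraoctylammonium bromide; nearly all actives have a fitted effect of over 60% in size.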 Conditions: LYMP2-011 lymphoblastoid cells viability; series mostly up to 92.2 µM. Summed up: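 Cytotoxicity qHTS with ATP content as read-out: lymphoblastoid cells (2500/well) exposed to compound for 24 h at 37 C, then luciferase luminescence measured. Concentration-response data fitted with the standard Hill equation to give AC50.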

Assay [7] can be described thus: Cell Viability - LYMP2-013 (AID 970).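 Also: 0% = DMSO only and full inhibition = tetraoctylammonium bromide control; nearly all actives have a fitted effect of over 55% in size.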 The conditions noted are these: LYMP2-013 lymphoblastoid cells viability; series mostly up to 92.2 µM. Summed up:
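qHTS cytotoxicity: ATP-dependent luminescence (CellTiter-Glo, 30 min room temperature) read after 24 h compound exposure at 37 C of 2500 LYMP2-013 lymphoblastoid cells per well. Concentration-response fitted with Hill equation to give AC50.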

Assay [8] is described as follows: Cell Viability - LYMP2-021 (AID 974). Also: nearly all actives have a fitted effect of over 55% in size. Also: potency is read from the fitted curve at half-maximal effect. As to activity change, negative = cytotoxicity: % is scaled to controls: 0 for no effect and ±100 for the full control effect. The conditions noted are these: LYMP2-021 lymphoblastoid cells viability; series mostly up to 92.2 µM. The gist of the method: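 AC50 values come from Hill-equation fits to CellTiter-Glo luminescence (ATP content), read after 24 hour compound exposure at 37 C of 2500 LYMP2-021 lymphoblastoid cells/well; tetraoctylammonium bromide as positive control.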

The nature of assay [9]: Cell Viability - LYMP2-002 (AID 977).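 Also: plate controls were DMSO only for no effect and 92 µM tetraoctylammonium bromide for full effect.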 Conditions: LYMP2-002 lymphoblastoid cell viability, qHTS; series mostly up to 92.2 µM. The gist of the method:
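In this qHTS viability screen, 2500 human lymphoblastoid cells per well receive compound for 24 hr at 37 C, and luciferase-based ATP luminescence gives the viability signal. Tetraoctylammonium bromide serves as positive control.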

Assay [10] can be described thus: Cell Viability - LYMP2-008 (AID 980). Also: % is scaled to controls: 0 for no effect and ±100 for the full control effect; nearly all actives have a fitted effect of over 60% in size. The conditions noted are these: LYMP2-008 lymphoblastoid cell viability, qHTS; series mostly up to 92.2 µM. Summed up:
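Cytotoxicity determined from ATP-dependent luciferase luminescence (CellTiter-Glo) following 24 h compound exposure of human lymphoblastoid LYMP2-008 cells at 37 C. Concentration-response data fitted to the Hill equation to give AC50.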

A short description of assay [11]: Cell Viability - LYMP2-012 (AID 982).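 Also: cellular ATP by luciferase luminescence where a drop means cytotoxicity; cells exposed to compound for one day before reading; 0% = DMSO only and full loss = 92 µM tetraoctylammonium bromide; nearly all actives have a fitted effect of over 55% in size.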 Conditions: LYMP2-012 lymphoblastoid cell viability qHTS; series mostly up to 92.2 µM.
The nature of assay [12]: Cell Viability - LYMP2-014 (AID 983).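 Also: plate controls were DMSO only for no effect and 92 µM tetraoctylammonium bromide for full effect; nearly all actives have a fitted effect of over 50% in size.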 Conditions: LYMP2-014 lymphoblastoid cells, viability qHTS; series mostly up to 92.2 µM. Summed up:
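Intracellular ATP loss, read by luciferase luminescence, measures acute cytotoxicity after 24 h compound exposure of lymphoblastoid LYMP2-014 cells (2500/well, 37 C). Concentration-response data fitted to the Hill equation for AC50.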

The nature of assay [13]: Cell Viability - LYMP2-016 (AID 984). Also: % is scaled to controls: 0 for no effect and ±100 for the full control effect; nearly all actives have a fitted effect of over 55% in size. The conditions noted are these: LYMP2-016 lymphoblastoid cell viability, qHTS; series mostly up to 92.2 µM. Summed up: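 Cells were seeded at 2500 per well and rested 5 hr before a 24 hr compound exposure at 37 C. Viability was then gauged as cellular ATP by luciferase luminescence, with AC50 values fitted to the Hill equation.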
Assay [14] can be described thus: Cell Viability - LYMP2-020 (AID 986). Conditions: series mostly up to 92.2 µM. The gist of the method: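 Cytotoxicity in qHTS format: luminescent ATP readout from CellTiter-Glo after 24 h compound exposure at 37 C in complete medium. LYMP2-020 lymphoblastoid cells were seeded at 2500/well; concentration-response data fitted to the Hill equation for AC50.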
The nature of assay [15]: Cell Viability - LYMP2-024 (AID 988).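 Also: plate controls were DMSO only for no effect and 92 µM tetraoctylammonium bromide for full effect; nearly all actives have a fitted effect of over 60% in size.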 The conditions noted are these: LYMP2-024 lymphoblastoid cell viability; series mostly up to 92.2 µM. The gist of the method:
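Cytotoxicity was taken as a decrease in ATP (CellTiter-Glo luminescence) after 24 hr compound exposure at 37 C of LYMP2-024 lymphoblastoid cells, 2500 cells/well. Concentration-response data were fitted to the Hill equation to give AC50.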

The nature of assay [16]: Cell Viability - LYMP2-026 (AID 989). Also: % is scaled to controls: 0 for no effect and ±100 for the full control effect; nearly all actives have a fitted effect of over 50% in size. The conditions noted are these: LYMP2-026 lymphoblastoid cell viability, qHTS; series mostly up to 92.2 µM. The gist of the method: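 Cytotoxicity read as ATP-dependent luminescence (CellTiter-Glo, 30 min room temperature) after 24 h compound treatment at 37 C. LYMP2-026 lymphoblastoid line seeded at 2500 cells/well; AC50 derived by standard Hill equation.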

Assay [17] is described as follows: Cell Viability - LYMP1-002 - Assay at 40 hr (AID 994). Also: nearly all actives have a fitted effect of over 60% in size. Also: potency is read from the fitted curve at half-maximal effect. The conditions noted are these: LYMP1-002 lymphoblastoid cell viability; series mostly up to 92.2 µM. Summed up: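 Cytotoxicity was read as loss of cellular ATP (CellTiter-Glo luminescence) after 40 hr compound exposure at 37 C of 2500 LYMP1-002 lymphoblastoid cells per well. Concentration-response data were fitted with the standard Hill equation to give AC50.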

Assay [18] can be described thus: qHTS assay for small molecule antagonists of retinoid X receptor alpha signaling (AID 588546; active = well fitted inhibition curve with a large enough effect in the signal ratio, with a control signal flat, not every such curve was filed as active; the % refers to the signal ratio;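 also: cells stimulated with 9-cis-retinoic acid as agonist; % is scaled to controls: 0 for no effect and ±100 for the full control effect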). Conditions: HEK293T RXRa-UAS-bla, beta-lactamase ratio, antagonist mode; measured here: W530 green channel, cytotoxicity proxy. The gist of the method: (§1)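 Beta-lactamase reporter inhibition, read as CCF4 fluorescence ratio (ex 405, em 460/530 nm) after 2 h at RT. HEK293T UAS-bla cells, 2500/well, were stimulated with 9-cis-RA at 500 or 100 nM final alongside test compound for 18 h at 37 C.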

For assay [19], the target named is Retinoic acid receptor RXR-alpha (Homo sapiens) (UniProt P19793). The description is as above. Conditions: HEK293T RXRa-UAS-bla, beta-lactamase ratio, antagonist mode. The gist of the method: as §1
Assay [20] is described as follows: qHTS assay for environmental chemicals that activate the Aryl hydrocarbon Receptor (AhR) signaling pathway (AID 651777). Also: % of control where 0% means no effect; nearly all actives have a fitted effect of over 15% in size. Conditions: 1A2-DRE human hepatoma cells, luciferase, 24 h; activation: stronger effect = higher value. Summed up: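 Measured luciferase activity, read 30 min after One-Glo addition at room temperature, from human hepatoma cells bearing a dioxin response element–CYP1A2 promoter reporter and exposed to compound for 24 hr at 37 C.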

Chain of Retinoic acid receptor RXR-alpha (Homo sapiens) (P19793 whole entry, looked up): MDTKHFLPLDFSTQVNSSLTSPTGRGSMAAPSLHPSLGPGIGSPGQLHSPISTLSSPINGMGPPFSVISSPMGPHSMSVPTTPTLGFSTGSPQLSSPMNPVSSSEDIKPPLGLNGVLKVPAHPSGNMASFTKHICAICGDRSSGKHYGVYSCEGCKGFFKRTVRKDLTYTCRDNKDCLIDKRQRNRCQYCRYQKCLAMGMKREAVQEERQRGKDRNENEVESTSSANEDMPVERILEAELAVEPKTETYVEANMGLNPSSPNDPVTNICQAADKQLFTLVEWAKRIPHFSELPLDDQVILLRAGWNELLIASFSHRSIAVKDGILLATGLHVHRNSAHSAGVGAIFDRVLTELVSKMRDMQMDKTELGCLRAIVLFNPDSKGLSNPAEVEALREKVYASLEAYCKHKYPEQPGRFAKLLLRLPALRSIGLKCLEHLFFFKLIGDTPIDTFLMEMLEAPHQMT

For the compound `CCNC(=S)NCC`, the Potency in assay [1] is > 92 µM (inactive). Besides, the Potency result in [2], in assay [3], in assay [4], in assay [5], in assay [6] and in [7] was “inactive” in each case. Besides, the Potency result in [8], in assay [9], in assay [10], in assay [11], in assay [12] and in [13] was “inactive” in each case. For the same compound, the Potency entry in [14], in assay [15], in [16] and in assay [17] was “inactive” throughout. In addition, the figures for the max response in assay [18] and in assay [19] were -3.33% and 14.7% (inactive), respectively. For the same compound, the activation in assay [20] is 1.67% (inactive).
Take `O=CC(=O)c1ccccc1`: in [1], the Potency is > 92 µM (inactive). The Potency result in assay [2], in assay [3], in assay [4], in assay [5], in assay [6] and in assay [7] was “inactive” throughout. Also, the Potency entry in assay [11], in [12], in assay [13], in assay [14] and in assay [17] was “inactive” in each case. For the same compound, the figures for the max response in assay [18] and in assay [19] were -7.19% and 6.37% (inactive), respectively. Moreover, the activation in assay [20] is 0.568% (inactive).
In the case of `Cc1cc(=O)oc2cc(O)cc(O)c12`, in assay [1], the Potency is > 92 µM (inactive). In addition, the Potency entry in assay [2], in assay [3], in assay [4], in [5], in assay [6] and in assay [7] was “inactive” in each case. The Potency entry in [8], in assay [9], in assay [10], in assay [11], in [12] and in assay [13] was “inactive” throughout. The Potency entry in assay [14], in [15], in [16] and in assay [17] was “inactive” each time. In assay [20], the activation was 8.78% (inactive).
With `Brc1cc(Oc2cc(Br)c(Br)c(Br)c2Br)c(Br)c(Br)c1Br`, the Potency in [1] is > 92 µM (inactive). Moreover, the Potency entry in [2], in assay [3], in assay [4], in assay [5], in assay [6] and in [7] was “inactive” throughout. Moreover, the Potency result in [8], in [9], in [10], in assay [11], in assay [12] and in assay [13] was “inactive” in each case. Further, the Potency entry in assay [14], in assay [15], in [16] and in [17] was “inactive” in each case. Also, the max response in assay [18] is 11.5% and 5.63%; in assay [19], 8.94% (inactive) and -3.66% (inactive). Also, in assay [20], the activation is -1.15% (inactive) and -2.65% (inactive).
With `c1ccc(SCCSc2ccccc2)cc1`, the Potency in [1] was > 92 µM (inactive). Moreover, the Potency entry in assay [2], in assay [3], in assay [4], in assay [5], in [6] and in assay [7] was “inactive” each time. The Potency entry in [8], in assay [9], in [10], in [11], in [12] and in [13] was “inactive” each time. Besides, the Potency result in assay [14], in assay [15], in [16] and in assay [17] was “inactive” in each case. The max response in [18] is 0.714%; in assay [19], -1.47% (inactive). In assay [20], the activation was 14.7% (inactive).
Consider `CC(=O)OC(C(=O)c1ccccc1)c1ccccc1` (stereo not given), for which, in assay [1], the Potency was > 92 µM (inactive). For the same compound, the Potency entry in assay [2], in assay [3], in [4], in assay [5], in assay [6] and in [7] was “inactive” each time. Further, the Potency result in [8], in assay [9], in assay [10], in assay [11], in assay [12] and in assay [13] was “inactive” in each case. Also, the Potency entry in assay [14], in assay [15], in [16] and in assay [17] was “inactive” in each case. In addition, the max response was -6.89% in assay [18] and 22.3% (inactive) in assay [19]. Besides, in assay [20], the activation was -0.426% (inactive).
In the case of `O=C(OCC1CO1)C1CCCCC1C(=O)OCC1CO1` (stereo not given), the Potency in assay [1] was > 92 µM (inactive); in assay [5] it was 50.1 µM (active); in assay [8], 50.1 µM (active); in assay [17] it was 39.8 µM (active). The Potency result in assay [2] and in assay [4] was “inactive” each time. In addition, in assay [20], the activation is 0.749% (inactive).
Regarding `O=[N+]([O-])c1ccccc1Nc1ccccc1`, in assay [1], the Potency was > 92 µM (inactive). The Potency entry in assay [2], in [3], in assay [4], in assay [5], in assay [6] and in assay [7] was “inactive” in each case. In addition, the Potency result in assay [8], in [9], in [10], in assay [11], in assay [12] and in assay [13] was “inactive” throughout. Moreover, the Potency entry in [14], in assay [15], in assay [16] and in assay [17] was “inactive” in each case. The max response in [18] is -9.17%; in assay [19] it was 0.845% (inactive). Also, in [20], the activation was 1.93% (inactive).
